Measured values from ChEMBL document CHEMBL4513152, “CO-ADD screening of Yantai University (China) compounds”.
Entries with a potency or affinity are not part of this list.

Experiments:
Klebsiella pneumoniae = settings: Concentration 32 ug.mL-1; ASSAY_TEST Inhibition of Bacterial Growth; detection method Absorption (OD600); MEDIA CAMHB; plate type 384well; NBS; CORNING #3640; time 18 hr
Candida albicans = settings: 32 ug/mL
Cryptococcus neoformans = settings: Concentration 32 ug.mL-1; ASSAY_TEST Inhibition of Fungal Growth; detection method Resazurin; Absorption (OD600-OD570); plate type 384well; NBS; CORNING #3640

SMILES	Inhibition (Klebsiella pneumoniae) [%]	Inhibition (Candida albicans) [%]	Inhibition (Cryptococcus neoformans) [%]
CC(=O)O[C@H]1C[C@@]2(C)C(C[C@@H](O)C3[C@@]4(C)CC[C@@H](OC(=O)CCC(=O)O)[C@@H](C)C4CC[C@@]32C)/C1=C(\CCC=C(C)C)C(=O)OCc1ccccc1 (some centres not stated)	31.46	-1.56	-100.19
CC(=O)O[C@H]1C[C@@]2(C)C(C[C@@H](O)C3[C@@]4(C)CC[C@@H](O)[C@@H](C)C4CC[C@@]32C)/C1=C(\CCC=C(C)C)C(=O)On1nnc2ccccc21 (some centres not stated)	-4.91	3.88	-40.31
CC(=O)O[C@H]1C[C@@]2(C)C(C[C@@H](O)C3[C@@]4(C)CC[C@@H](O)[C@@H](C)C4CC[C@@]32C)/C1=C(\CCC=C(C)C)C(=O)OCc1ccccc1 (some centres not stated)	15.54	-0.49	-62.82
CC(=O)O[C@H]1C[C@@]2(C)C(C[C@@H](O)C3[C@@]4(C)CC[C@@H](OC(=O)C(C)N)[C@@H](C)C4CC[C@@]32C)/C1=C(\CCC=C(C)C)C(=O)OCc1ccccc1 (some centres not stated)	8.77	16.1	90.52
CC(=O)O[C@H]1C[C@@]2(C)C(CC(=O)C3[C@@]4(C)CC[C@@H](OC(=O)CCCCO[N+](=O)[O-])[C@@H](C)C4CC[C@@]32C)/C1=C(\CCC=C(C)C)C(=O)OCc1ccccc1 (some centres not stated)	10.79	-1.47	-85.18
CC(=O)O[C@H]1C[C@@]2(C)C(C[C@@H](O)C3[C@@]4(C)CC[C@@H](OC(=O)c5ccccc5C(=O)Nc5cccc(N)c5)[C@@H](C)C4CC[C@@]32C)/C1=C(\CCC=C(C)C)C(=O)OCc1ccccc1 (some centres not stated)	1.34	1.55	-66.02
CC(=O)O[C@H]1C[C@@]2(C)C(CC(=O)C3[C@@]4(C)CC[C@@H](OC(=O)CCCCCO[N+](=O)[O-])[C@@H](C)C4CC[C@@]32C)/C1=C(\CCC=C(C)C)C(=O)OCc1ccccc1 (some centres not stated)	8.79	-2.93	-87.68
CC(=O)O[C@H]1C[C@@]2(C)C(CC(=O)C3[C@@]4(C)CCC(=O)[C@@H](C)C4CC[C@@]32C)/C1=C(\CCC=C(C)C)C(=O)OCc1ccccc1 (some centres not stated)	19.97	6.47	-73.01
CC(=O)O[C@H]1C[C@@]2(C)C(C[C@@H](O)C3[C@@]4(C)CC[C@@H](OC(=O)CCC(=O)Oc5ccc(CCO[N+](=O)[O-])cc5)[C@@H](C)C4CC[C@@]32C)/C1=C(\CCC=C(C)C)C(=O)OCc1ccccc1 (some centres not stated)	-3.54	-8.49	-78.97
CC(=O)O[C@H]1C[C@@]2(C)C(C[C@@H](O)C3[C@@]4(C)CC[C@@H](OC(=O)CCC(=O)OCCc5ccc(OCCO[N+](=O)[O-])cc5)[C@@H](C)C4CC[C@@]32C)/C1=C(\CCC=C(C)C)C(=O)OCc1ccccc1 (some centres not stated)	3.49	-4.49	-89.71
CC(=O)O[C@H]1C[C@@]2(C)C(C[C@@H](O)C3[C@@]4(C)CC[C@@H](OC(=O)C(N)CC(C)C)[C@@H](C)C4CC[C@@]32C)/C1=C(\CCC=C(C)C)C(=O)OCc1ccccc1 (some centres not stated)	5.15	2.67	-45.25
CC(=O)O[C@H]1C[C@@]2(C)C(C[C@@H](O)C3[C@@]4(C)CC[C@@H](OC(=O)CO[N+](=O)[O-])[C@@H](C)C4CC[C@@]32C)/C1=C(\CCC=C(C)C)C(=O)OCc1ccccc1 (some centres not stated)	17.67	0.87	-43.62
CC(=O)O[C@H]1C[C@@]2(C)C(C[C@@H](O)C3[C@@]4(C)CC[C@@H](OC(=O)C(N)C(C)C)[C@@H](C)C4CC[C@@]32C)/C1=C(\CCC=C(C)C)C(=O)OCc1ccccc1 (some centres not stated)	18.28	14.4	88.23
CC(=O)O[C@H]1C[C@@]2(C)C(C[C@@H](O)C3[C@@]4(C)CC[C@@H](OC(=O)c5ccccc5C(=O)Oc5ccc(CCO[N+](=O)[O-])cc5)[C@@H](C)C4CC[C@@]32C)/C1=C(\CCC=C(C)C)C(=O)OCc1ccccc1 (some centres not stated)	0.97	-5.71	-72.43
CC(=O)O[C@H]1C[C@@]2(C)C(C[C@@H](O)C3[C@@]4(C)CC[C@@H](OC(=O)c5ccccc5C(=O)OCCc5ccc(OCCO[N+](=O)[O-])cc5)[C@@H](C)C4CC[C@@]32C)/C1=C(\CCC=C(C)C)C(=O)OCc1ccccc1 (some centres not stated)	4.99	-0.23	-57.39
CC(=O)O[C@H]1C[C@@]2(C)C(C[C@@H](O)C3[C@@]4(C)CC[C@@H](OC(=O)CCCCCO[N+](=O)[O-])[C@@H](C)C4CC[C@@]32C)/C1=C(\CCC=C(C)C)C(=O)OCc1ccccc1 (some centres not stated)	-0.98	-2.51	-81.56
CC(=O)O[C@H]1C[C@@]2(C)C(C[C@@H](O)C3[C@@]4(C)CC[C@@H](O)[C@@H](C)C4CC[C@@]32C)/C1=C(\CCC=C(C)C)C(=O)Oc1ccc(CCO[N+](=O)[O-])cc1 (some centres not stated)	24.64	7.08	-126.19
CC(=O)O[C@H]1C[C@@]2(C)C(C[C@@H](O)C3[C@@]4(C)CC[C@@H](OC(=O)CCCCO[N+](=O)[O-])[C@@H](C)C4CC[C@@]32C)/C1=C(\CCC=C(C)C)C(=O)OCc1ccccc1 (some centres not stated)	6.42	-3.76	-91.73
CC(=O)O[C@H]1C[C@@]2(C)C(C[C@@H](O)C3[C@@]4(C)CC[C@@H](OC(=O)c5ccccc5C(=O)Nc5ccc(N)cc5)[C@@H](C)C4CC[C@@]32C)/C1=C(\CCC=C(C)C)C(=O)OCc1ccccc1 (some centres not stated)	5.38	25	-105.92
